Screening data deposited in PubChem by Broad Institute.
MITF inh – inhibitors of MITF. 37,000 compounds, 0.28% hits. TRPM1 promoter luciferase, luminescence, 24 h. inhibition, % (no concentration beside the values); in the data active = inhibition above about 85%; inconclusive = no clear call, values can overlap the other calls; inactive = below about 68%;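 also: human melanocyte line stably carrying TRPM1 promoter luciferase reporter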
Shh pathway inh – Sonic Hedgehog pathway inhibition. Shh-LIGHT2 Gli-luciferase reporter, 30 h. inhibition, % (concentration not given with the values). 22,000 compounds, 2.1% hits;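 active = mean inhibition across valid replicates above about 65%, limit read from the data; inconclusive = mean under the limit, yet half or more replicates past it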;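 also: pathway switched on by Shh-conditioned medium diluted 1 in 25 in low serum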
NOMO-1 viab – STK33 inhibitor candidate reducing NOMO-1 cell viability | 37,000 compounds, 7.5% hits | inhibition, % (no concentration beside the values) | NOMO-1 AML viability, CellTiter-Glo luminescence, 72 h; in the data active = inhibition above about 80%; inconclusive = no clear call, values can overlap the other calls
Numbers stand for hits. This is a sample that favours compounds with a hit; in the whole collection about 7.9% have one here.

Fc1ccc(Nc2nc3ccccc3nc2Nc2ccc(F)cc2)cc1 was read as MITF inh inactive and NOMO-1 viab 135.3.
COc1ccc(NC(=O)CSc2ccccn2)cc1Cl was read as MITF inh inactive and NOMO-1 viab inactive.
C[C@H]1CN([C@@H](C)CO)C(=O)c2cccc(NC(=O)c3nc4ccccc4s3)c2O[C@H]1CN(C)C(=O)Nc1ccc(C(F)(F)F)cc1 was read as MITF inh inactive, Shh pathway inh inactive and NOMO-1 viab 110.
`COc1ccc(NC(=O)Nc2ccc3c(c2)C(=O)N([C@H](C)CO)C[C@@H](C)[C@H](CN(C)Cc2ccc(-c4ccccc4)cc2)O3)cc1` gave MITF inh inactive, Shh pathway inh inactive and NOMO-1 viab 119.2.
Screening C[C@H]1CN([C@@H](C)CO)C(=O)Cc2cc(NS(C)(=O)=O)ccc2O[C@@H]1CN(C)Cc1ccc(C(=O)O)cc1 returned MITF inh inactive, Shh pathway inh inactive and NOMO-1 viab inactive.
`C[C@@H]1CCCCO[C@@H](CN(C)C(=O)NC2CCCCC2)[C@@H](C)CN([C@H](C)CO)C(=O)c2cc(NC(=O)Nc3ccc(C(F)(F)F)cc3)ccc2O1` gave MITF inh inactive, Shh pathway inh inactive and NOMO-1 viab 99.
`O=S(=O)(c1cccc2c(Cl)cccc12)N1CCCNCC1` gave MITF inh inactive, Shh pathway inh inactive and NOMO-1 viab 89.6.
For Cc1ccc(OCC(=O)Nc2ccccc2-c2nc3ccccc3s2)cc1C the results were MITF inh inactive and NOMO-1 viab inactive.
For O=C(Cn1cnc([N+](=O)[O-])n1)Nc1ccc(N2CCOCC2)c(Cl)c1 the results were MITF inh inactive and NOMO-1 viab inactive.
O=[N+]([O-])c1cc(C(F)(F)F)ccc1NCCNS(=O)(=O)c1ccc2ccccc2c1 was read as MITF inh inactive and NOMO-1 viab inactive.
`CCC(C)(C)NC(=S)Nc1cccc(OC)c1` gave MITF inh inactive, Shh pathway inh inactive and NOMO-1 viab inactive.
`C[C@@H]1CN([C@H](C)CO)C(=O)Cc2cc(NS(=O)(=O)c3ccccc3)ccc2O[C@@H]1CN(C)Cc1ccc(C(F)(F)F)cc1` gave MITF inh inactive, Shh pathway inh inactive and NOMO-1 viab inconclusive.
`CC(=O)O[C@H]1C(=O)[C@@]2(C)[C@H]([C@H](OC(=O)c3ccccc3)[C@]3(O)C[C@H](OC(=O)[C@H](O)[C@@H](NC(=O)c4ccccc4)c4ccccc4)C(C)=C1C3(C)C)[C@]1(OC(C)=O)CO[C@@H]1C[C@@H]2O` gave MITF inh inactive, Shh pathway inh inactive and NOMO-1 viab 141.
Screening C[C@@H]1CN([C@@H](C)CO)C(=O)c2cccc(NC(=O)Nc3ccc4c(c3)OCO4)c2O[C@H]1CN(C)S(=O)(=O)c1ccc(F)cc1 returned MITF inh inactive, Shh pathway inh inactive and NOMO-1 viab inactive.
CC1(C)CC[C@]2(C(=O)OC3OC(CO)C(O)C(O)C3O)CC[C@]3(C)C(=CCC4[C@@]5(C)CC[C@H](OC6OC(C(=O)O)C(O)C(O)C6O)C(CO)(CO)C5CC[C@]43C)[C@@H]2C1 (stereo not given in full) was read as MITF inh inactive, Shh pathway inh inactive and NOMO-1 viab 120.
Screening CN(CC(=O)Nc1ccccc1C(N)=O)S(=O)(=O)c1ccc(Br)cc1 returned MITF inh inactive and NOMO-1 viab inactive.
For C[C@H]1O[C@@H](O[C@H]2C[C@H]3C(=O)C[C@]4(C)C(=CCC5[C@@]6(C)CC[C@H](O[C@@H]7OC[C@@H](O)[C@H](O)[C@H]7O)[C@@](C)(C=O)C6CC[C@]54C)[C@@H]3CC2(C)C)[C@H](O)[C@@H](O)[C@@H]1O[C@@H]1O[C@H](C(=O)O)[C@@H](O)[C@H](O)[C@H]1O (stereo not given in full) the results were MITF inh inactive, Shh pathway inh inactive and NOMO-1 viab inactive.
`C[C@H](CO)N1C[C@H](C)[C@H](CN(C)Cc2ccc(-c3ccccc3)cc2)Oc2c(NC(=O)Nc3ccc(F)cc3)cccc2C1=O` gave MITF inh inactive, Shh pathway inh inactive and NOMO-1 viab inactive.
For C[C@@H]1CN([C@@H](C)CO)C(=O)c2cc(NC(=O)Nc3ccccc3)ccc2O[C@@H]1CN(C)Cc1ccc(-c2ccccc2)cc1 the results were MITF inh inactive and NOMO-1 viab 113.8.
`O=C(Cn1ccc([N+](=O)[O-])n1)Nc1cccnc1` gave MITF inh inactive and NOMO-1 viab inactive.
For Cc1noc(C)c1NC(=O)Nc1ccc2c(c1)C(=O)N([C@@H](C)CO)C[C@@H](C)[C@H](CN(C)Cc1ccc(Oc3ccccc3)cc1)O2 the results were MITF inh inactive and NOMO-1 viab inactive.
For OC(c1ccccc1)c1oc2ccccc2c1-c1cnn(-c2ccccc2)c1 (stereo not given) the results were MITF inh inactive, Shh pathway inh 98 and NOMO-1 viab 112.
`CC(C)NC(=O)Nc1ccc2c(c1)CC(=O)N([C@@H](C)CO)C[C@@H](C)[C@@H](CN(C)S(C)(=O)=O)O2` gave MITF inh inactive, Shh pathway inh inactive and NOMO-1 viab inactive.
O=C(CSC1N=C2C=CC=CC2O1)c1ccccc1 (stereo not given) was read as MITF inh inactive, Shh pathway inh inactive and NOMO-1 viab inactive.
Screening CC1OC(NC(=O)c2ccccc2F)C(NC(=O)c2ccccc2F)OC1C (stereo not given) returned MITF inh inactive, Shh pathway inh inactive and NOMO-1 viab inactive.
COc1ccc(S(=O)(=O)N(C)CC(=O)Nc2cc(Cl)cc(Cl)c2)cc1 was read as MITF inh inactive and NOMO-1 viab inactive.
Screening C[C@@H]1CN([C@H](C)CO)C(=O)c2cc(NC(=O)Cc3ccccc3)ccc2O[C@H]1CN(C)Cc1ccncc1 returned MITF inh inactive and NOMO-1 viab inactive.
For C[C@@H]1CN([C@H](C)CO)C(=O)c2cccc(NC(=O)CCCCCC(=O)Nc3ccccc3N)c2O[C@H]1CN(C)S(=O)(=O)c1ccc(Cl)cc1 the results were MITF inh inactive and NOMO-1 viab 121.
Screening COc1ccc(S(=O)(=O)N(C)CC(=O)Nc2ccccc2F)cc1C returned MITF inh inactive and NOMO-1 viab inactive.
For CCOC(=O)CNC(=O)c1cc2nc(-c3ccc(Cl)s3)cc(C(F)(F)F)n2n1 the results were MITF inh inactive and NOMO-1 viab inactive.
Screening Oc1c(C(Nc2ccccn2)c2cccc(OC3CCCC3)c2)ccc2cccnc12 (stereo not given) returned MITF inh inactive and NOMO-1 viab 114.2.
CN1CCCCC1CCN1c2ccccc2Sc2ccc(S(C)=O)cc21 (stereo not given) was read as MITF inh inactive, Shh pathway inh inactive and NOMO-1 viab inactive.
`C[C@H](CO)N1C[C@H](C)[C@H](CN(C)Cc2ccccc2)Oc2c(NC(=O)Nc3ccc(F)cc3)cccc2C1=O` gave MITF inh inactive, Shh pathway inh inactive and NOMO-1 viab inactive.
For Cc1ccc(-c2nnc(SCC(=O)Nc3ccccc3C(C)(C)C)n2C)cc1 the results were MITF inh inactive and NOMO-1 viab inactive.
Screening C[C@H](CO)N1C[C@H](C)[C@H](CN(C)S(=O)(=O)c2ccc(F)cc2)Oc2c(NC(=O)Nc3ccc4c(c3)OCO4)cccc2C1=O returned MITF inh inactive, Shh pathway inh 92.5 and NOMO-1 viab inactive.
For C[C@H](CO)N1C[C@H](C)[C@@H](CN(C)CC2CCCCC2)Oc2c(NC(=O)NC3CCCCC3)cccc2C1=O the results were MITF inh inactive, Shh pathway inh inactive and NOMO-1 viab inactive.
Screening COc1cc(OC)cc(-c2nnc(SCC(=O)Nc3ccc(Cl)cc3)n2-c2ccc(F)cc2)c1 returned MITF inh inactive and NOMO-1 viab inactive.
`CNC[C@@H]1Oc2ccc(NS(=O)(=O)c3ccc(OC)cc3)cc2CC(=O)N([C@H](C)CO)C[C@H]1C` gave MITF inh inactive, Shh pathway inh inactive and NOMO-1 viab inactive.
Screening COc1ccc(S(=O)(=O)Nc2ccc3c(c2)C(=O)N([C@@H](C)CO)C[C@@H](C)[C@H](CN(C)Cc2ccccc2)O3)cc1 returned MITF inh inactive and NOMO-1 viab inactive.
For CC(=O)Oc1ccc2c(c1)CCC1C2CC[C@@]2(C)C1CC[C@@H]2OC(C)=O (stereo not given in full) the results were MITF inh inactive, Shh pathway inh 66.8 and NOMO-1 viab inactive.
`COC(=O)c1cc(NC(=O)CC2Sc3ccccc3NC2=O)cc(C(=O)OC)c1` (stereo not given) gave MITF inh inactive and NOMO-1 viab 113.
